Results published in PubChem BioAssay (EPA / NIEHS).
Results filed as inconclusive are left out. Activity calls are given as the source filed them. The calls were made as follows: active = hit-call score of the fitted dose curve at least 0.9, where 1 is the maximum; inconclusive = response in the unintended direction; inactive = score below 0.9.

Assay: Tanguay_ZF_120hpf_SOMI_legacy: (Legacy) Oregon State University Tanguay Lab 120 Hour Post-fertilization zebrafish Assay for Somite Malformation (AID 2283647)
Description: Tanguay_ZF_120hpf_legacy is a whole embryo, multiplexed endpoint assay using zebrafish larvae exposed for 120 hours post fertilization on a 96-well plate.Tanguay_ZF_120hpf_SOMI_legacy is one of one assay component(s) measured or calculated from the Tanguay_ZF_120hpf_legacy assay. It is designed to make measurements of zebrafish development as detected with brightfield microscopy of developing zebrafish embryos.Data from the assay component Tanguay_ZF_120hpf_SOMI_legacy was analyzed into 1 assay endpoints. This assay endpoint, Tanguay_ZF_120hpf_SOMI_legacy, was analyzed in the positive analysis fitting direction relative to DMSO as the negative control and baseline of activity. Using a type of morphology reporter, gain-of-signal activity can be used to understand changes in developmentals as they relate to the whole embryo. To generalize the intended target to other relatable targets, this assay endpoint is annotated to the zebrafish development intended target family, where the subfamily is somitogenesis.
Zebrafish husbandry: Tropical 5D wild-type adult zebrafish were housed in at an approximate density of 1000 per 100 gallon tank at the Sinnhuber Aquatic Research Laboratory, Oregon State University, Corvallis, OR. Each tank was kept at standard laboratory conditions of 28C on a 14-h light/10-h dark photoperiod in fish water consisting of reverse osmosis water supplemented with a commercially available salt (Instant Ocean). Spawning funnels were placed into the tanks the night prior, and embryos were collected and staged. To increase bioavailability, the chorion was enzymatically removed using pronase (63.6mg/ml, >/= 3.5U/mg, Sigma-Aldrich: P5147) at 4 hours post fertilization (hpf) using a custom automated dechorionator.Chemical exposures: Six hpf dechorionated embryos were placed 1 embryo per well in a 96-well plate prefilled with 90 ul of EM using automated embryo placement systems (AEPS). Ten microliters of each row of dilution plate 2 was added to 2 exposure plates. The final DMSO concentration used was 0.64% (vol/vol). Thirty-two embryos were also exposed to 5uM trimethyltin chloride (positive control). Plates were sealed to prevent evaporation and foil covered to reduce light exposure and kept in a 28C incubator. Embryos were statically exposed until 120 hpf. At 24 hpf, embryos were assessed for photomotor response using a custom photomotor response analysis tool (PRAT) and for developmental toxicity endpoints (MO24: mortality at 24 hpf, DP: developmental progression, SM: spontaneous movement, and NC: notochord distortion). At 120 hpf, locomotor activity was measured using Viewpoint Zebralab and assessed for 18 endpoints. Zebrafish acquisition and analysis program (ZAAP), a custom program designed to inventory, acquire, and manage zebrafish data, was used to collect developmental endpoints as either present or absent (i.e., binary responses were recorded). If mortality occurred for an embryo (at either 24 or 120 hpf), the non-mortality endpoints were not measured.

| Structure (SMILES) | outcome | AC50 |
| --- | --- | --- |
| OCC(O)CO | inactive |  |
| CC(=O)O | inactive |  |
| N[C@@H](Cc1c[nH]c2ccccc12)C(=O)O | inactive |  |
| CCCC(=O)O | inactive |  |
| CSc1ccc(Oc2ccc(S(N)(=O)=O)cc2CN(C)C)cc1C | inactive |  |
| COC(=O)[C@H]1[C@H]2C[C@@H]3c4[nH]c5cc(OC)ccc5c4CCN3C[C@H]2C[C@@H](OC(=O)c2cc(OC)c(OC)c(OC)c2)[C@@H]1OC | inactive |  |
| O=NO | inactive |  |
| NC(=Nc1ccccc1)Nc1ccccc1 | inactive |  |
| CN(C)C(=O)NC1(c2ccccc2)CCN(CCC[C@]2(c3ccc(Cl)c(Cl)c3)CCCN(C(=O)c3ccccc3)C2)CC1 | inactive |  |
| Cc1c(C)c2c(c(C)c1O)CCC(C)(COc1ccc(CC3SC(=O)NC3=O)cc1)O2 (stereo not given) | inactive |  |
| OCC(CO)n1cnc(-c2ccc(F)cc2)c1-c1ccnc(Oc2ccccc2)n1 | inactive |  |
| COC(=O)CCCC(=O)OC | inactive |  |
| CC(C)(O)c1ccc(CNC(=O)c2cccnc2Oc2ccc(F)cc2)cc1 | inactive |  |
| C/C=C/C=C/C(=O)O | inactive |  |
| O=C1NC(=O)C(c2ccccc2)(c2ccccc2)N1 | inactive |  |
| Cc1occc(=O)c1O | inactive |  |
| C/C=C/c1ccc(OC)cc1 | inactive |  |
| O=C(O)c1cccnc1 | inactive |  |
| CCC(C)N(C)C(=O)c1cc2ccccc2c(-c2ccccc2Cl)n1 (stereo not given) | inactive |  |
| S=c1[nH]c2ccccc2s1 |  | 44.5 µM (active) |

| Structure (SMILES) | outcome | AC50 |
| --- | --- | --- |
| C=CCc1ccc(OC)c(OC)c1 | inactive |  |
| CCCC[C@H]1CN(CC2CCOCC2)C(=O)OC12CCN(C1(C)CCN(C(=O)c3c(C)ncnc3C)CC1)CC2 | inactive |  |
| CCOCCOCCO | inactive |  |
| C=CCCCCCCCCCCCC | inactive |  |
| c1ccc2occc2c1 | inactive |  |
| NC=O | inactive |  |
| CC(=O)CC(c1ccccc1)c1c(O)c2ccccc2oc1=O (stereo not given) | inactive |  |
| CCCCc1nc2cccnc2n1Cc1ccc(-c2ccccc2-c2nnn[nH]2)cc1 | inactive |  |
| O=C(Oc1ccccc1)c1cccc(C(=O)Oc2ccccc2)c1 | inactive |  |
| CCc1nc(N)nc(N)c1-c1ccc(Cl)cc1 | inactive |  |
| CC1(C)C(=O)NC(=O)N1CO | inactive |  |
| Oc1ccccc1O | inactive |  |
| Nc1nc(Cl)nc2c1ncn2[C@H]1C[C@H](O)[C@@H](CO)O1 | inactive |  |
| CC(=O)[C@@]1(O)CC[C@H]2[C@@H]3CCC4=CC(=O)CC[C@]4(C)[C@H]3CC[C@@]21C | inactive |  |
| CO[C@@H]1COCC[C@@H]1N[C@@H]1CC[C@@](C(=O)N2CCc3ncc(C(F)(F)F)cc3C2)(C(C)C)C1 | inactive |  |
| O=C1CCCCC1 | inactive |  |
| CCCCC(CC)COP(=O)(OCC(CC)CCCC)OCC(CC)CCCC (stereo not given) | inactive |  |
| CCCCCCCCCCCCCCOS(=O)(=O)O | inactive |  |
| O=Cc1ccccc1C=O | inactive |  |
| O=C1OC(c2ccc(O)cc2)(c2ccc(O)cc2)c2ccccc21 | inactive |  |
